# According to PubChem BioAssay (EPA / NIEHS):
# Calls of active or inactive are those of the source. How the source made its calls: active means hit-call score of the fitted dose curve at least 0.9, where 1 is the maximum; inactive means score below 0.9.
# Assay: ATG_AP_2_CIS: Attagene CIS-FACTORIAL HepG2 Assay for human Activator Protein 2 (AP-2) (AID 2282932)
# Conditions: HepG2 AP-2 cis-reporter, Attagene transcription factor profiling; actives raise or lower the signal
# Procedure: ATG_CIS is a cell-based, multiplexed-readout assay that uses HepG2, a human liver cell line, with measurements taken at 24 hours after chemical dosing in a 24-well plate.ATG_AP_2_CIS is one of 52 assay component(s) measured or calculated from the ATG_CIS assay. It is designed to make measurements of mRNA induction, a form of inducible reporter, as detected with fluorescence intensity signals by Reverse transcription polymerase chain reaction (RT-PCR) and Capillary electrophoresis technology.Data from the assay component ATG_AP_2_CIS was analyzed into 1 assay endpoint. This assay endpoint, ATG_AP_2_CIS, was analyzed with bidirectional fitting relative to DMSO as the negative control and baseline of activity. Using a type of inducible reporter, measures of mRNA for gain or loss-of-signal activity can be used to understand the reporter gene at the transcription factor-level as they relate to the gene TFAP2A and TFAP2B and TFAP2D. Furthermore, this assay endpoint can be referred to as a primary readout, because this assay has produced multiple assay endpoints where this one serves a reporter gene function. To generalize the intended target to other relatable targets, this assay endpoint is annotated to the dna binding intended target family, where the subfamily is basic helix-turn-helix leucine zipper.
# Human liver HepG2 cells are transiently transfected with multiple reporter transcription units (MRTUs) in 6-well plates using FuGene 6 reagent (Roche; 3 ml FuGene/1 mg DNA). The MRTU constructs are regulated by a cis-regulating element (promoter). […] A major difference between the CIS and TRANS system is that in CIS activities of endogenous TFs are measured, whereas the TRANS assay evaluates changes in activities of exogenous, chimeric NR-Gal4 proteins. […] At the end of 24 hour incubation, total RNA was isolated using TriZol reagent (Invitrogen). The isolated RNA is then reverse-transcribed using oligo(dT) primer and Mo-MLV reverse transcriptase (Invitrogen) with DNAse I (Ambion) treatment for 30 min. The one-tenth of the produced cDNA was amplified by PCR using Taq DNA polymerase (Invitrogen) and two reporter sequence-specific primers. The PCR products were fluorescently labeled by primer extension with 6-arboxyfluorescein (6-FAM) 5'-labeled reporter sequence-specific primer (2 min at 95 C, 20 s at 68 C and 10 min at 72 C) and these products were digested with 5U of HpaI (New England Biolabs) for 2h at 37 C. The fragments were purified using Qiaquick PCR columns (Qiagen), analyzed on an ABI 3130xL genetic analyzer (Applied Biosystems) with peak positions identified by using a set of X-rhodamine (ROX)-labeled MapMarker1000 molecular weight standards (BioVentures). The raw capillary electrophoresis data was processed using Attagraph software (Attagene).
Compound,outcome,AC50
NC(=O)C(F)(F)C(F)(F)F,inactive,
O=C(O)CF,inactive,
Nc1ccc(Cl)cc1,inactive,
ClC(Cl)=C(c1ccc(Cl)cc1)c1ccccc1Cl,inactive,
O=[N+]([O-])c1cc(Cl)ccc1Cl,inactive,
O=S1(=O)OCC2C(CO1)C1(Cl)C(Cl)=C(Cl)C2(Cl)C1(Cl)Cl (stereo not given),inactive,
O=c1ssc(Cl)c1Cl,inactive,
CN(C)C(=O)Cl,inactive,
Oc1ccccc1Br,inactive,
ClC(Cl)(Cl)c1ccccc1,inactive,
FC(F)(F)c1ccc(Cl)cc1,inactive,
O=S(=O)(c1ccc(O)cc1)c1ccc(O)cc1,inactive,
O=[N+]([O-])c1ccc(Cl)c(Cl)c1,inactive,
CCCCN(CCCC)SN(C)C(=O)Oc1cccc2c1OC(C)(C)C2,inactive,
c1ccc2c(c1)sc1ccccc12,inactive,
O=[N+]([O-])c1ccccc1,inactive,
CC(=O)c1ccc(-c2ccccc2)cc1,inactive,
Cc1ccc([N+](=O)[O-])cc1C,inactive,
CCCN(CCC)c1c([N+](=O)[O-])cc(C(C)C)cc1[N+](=O)[O-],inactive,
Cc1cccc(N)c1,inactive,

Compound,outcome,AC50
O=C(O)C(F)(F)C(F)(F)C(=O)O,inactive,
CC(C)Nc1ccc(Nc2ccccc2)cc1,inactive,
CCCCN(CC)C(=O)SCCC,inactive,
CC1=C(C(=O)Nc2ccccc2)S(=O)(=O)CCO1,,18.1 µM (active)
NNC(N)=S,inactive,
C=CC(=O)OCC(F)(F)C(F)F,inactive,
N#Cc1cc([N+](=O)[O-])ccc1N,inactive,
CCOP(=S)(S)OCC,inactive,
CC(Cl)(Cl)C(=O)O,inactive,
CCOP(=S)(OCC)SCS(=O)(=O)CC,inactive,
O=C(O)C(F)(OC(F)(F)C(F)(F)C(F)(F)F)C(F)(F)F (stereo not given),inactive,
Cc1cc(C)c(C(=O)P(=O)(c2ccccc2)c2ccccc2)c(C)c1,,59.3 µM (active)
Oc1ccc(I)cc1,inactive,
O=S(=O)(F)C(F)(F)C(F)(F)C(F)(F)C(F)(F)C(F)(F)C(F)(F)C(F)(F)C(F)(F)F,inactive,
COP(=O)(CCC(=O)NCO)OC,inactive,
N#C/C=C/c1ccccc1,inactive,
OCC(F)(F)OC(F)(F)C(F)(F)OC(F)(F)CO,inactive,
O=C(O)C(F)(F)OC(F)(F)C(F)(F)OC(F)(F)C(=O)O,inactive,
O=C(O)C(F)(F)OC(F)(F)C(F)(F)OC(F)(F)F,inactive,
Cn1[nH]nnc1=S,inactive,
